Screening data from PubChem.
Rows were chosen to be rich in hits. Some 0.74% of all compounds tested hit in one or more screens of this group.
FadD28 binding = M. tuberculosis FadD28 bisubstrate binding inhibition | FadD28 bisubstrate probe binding, fluorescence polarization | inhibition, % at 12.5 µM | 0.22% of 360,000 active | AID 588549; in the data active = inhibition above about 8.5%, passing the limit was not always enough; inconclusive = no clear call, values can overlap the other calls
Rv3671c protease = inhibitors of M. tuberculosis serine protease Rv3671c; AID 2606; P9WHR9; inhibition, % at 5.96 µM; 0.048% of 320,000 active; in the data active = inhibition above about 38%;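 note: extracellular domain of Rv3671c used as enzyme; 0% = enzyme with DMSO and 100% = no enzyme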
Target sequence (P9WHR9 whole entry, looked up, the tested form may be a part): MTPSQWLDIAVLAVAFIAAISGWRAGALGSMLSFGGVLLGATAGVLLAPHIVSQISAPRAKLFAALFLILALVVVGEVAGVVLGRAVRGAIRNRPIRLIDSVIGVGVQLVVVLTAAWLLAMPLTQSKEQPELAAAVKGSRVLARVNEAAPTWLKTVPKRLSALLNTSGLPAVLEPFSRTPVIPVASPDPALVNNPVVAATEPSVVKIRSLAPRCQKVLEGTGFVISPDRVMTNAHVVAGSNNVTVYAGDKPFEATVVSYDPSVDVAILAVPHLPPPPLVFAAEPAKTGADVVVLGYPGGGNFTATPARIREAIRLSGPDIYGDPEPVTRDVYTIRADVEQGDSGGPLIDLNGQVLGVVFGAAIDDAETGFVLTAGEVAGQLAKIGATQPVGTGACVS
MazF activator = MazEF (E. coli) toxin RNase activation; FAM/BHQ RNA-DNA oligo cleavage fluorescence, 5 h; P0AE70; activation, % at 20 µM; 0.32% of 350,000 active; AID 504720; in the data active = activation above about 50%
Target sequence (P0AE70 whole entry, looked up): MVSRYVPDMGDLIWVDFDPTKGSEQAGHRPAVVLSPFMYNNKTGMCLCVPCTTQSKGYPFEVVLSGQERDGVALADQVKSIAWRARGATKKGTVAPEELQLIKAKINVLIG
Mtb betalactam = beta-lactam sensitization of Mtb H37Rv; AID 434955; inhibition, % at 25 µM; M. tuberculosis H37Rv growth with meropenem, percent inhibition; 0.27% of 330,000 active;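 note: growth measured after seven days incubation then overnight dye step; 0% = bacteria only wells and 100% = bacteria with antibiotic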
Vc quorum ag-1 = quorum light induction in luxS cqsA deficient V. cholerae. 0.16% of 350,000 active. V. cholerae BH1578 lux reporter, luminescence, 6 h. activation, % at 18.7 µM; in the data active = activation mostly above about 9.7%, no sharp cut-off; inconclusive = no clear call, values can overlap the other calls; inactive = mostly below about 3.7%
Mtb UGM inh = blocks M. tuberculosis UGM enzyme; purified UGM, fluorescence polarization probe displacement; 0.06% of 320,000 active; inhibition, % at 10 µM; in the data active = inhibition above about 10%, passing the limit was not always enough; inconclusive = no clear call, values can overlap the other calls
Vc quorum ag-2 = induces V. cholerae light production without autoinducers; V. cholerae BH1578 lux reporter, luminescence, 6 h; shares compounds with Vc quorum ag-1; 620 tested, under 10 active; activation, % at 50 µM
* hit, by the source's call; i = inactive; ? = inconclusive; · = not tested or not shown. Unless noted, the rule behind the calls is not given here.

SMILES	FadD28 binding	Rv3671c protease	MazF activator	Mtb betalactam	Vc quorum ag-1	Mtb UGM inh	Vc quorum ag-2
COc1ccc(-n2c(COc3ccccc3)nnc2SCc2ccc(C#N)cc2)cc1	-5	-4	-2	1	12	1	0
CCOC(=O)/C(=N\Nc1ccccc1[N+](=O)[O-])c1csc(N)n1	-1	-1	10	2	0	-2	·
CCOC(=O)C1CCCN(C(=O)c2cc3c(OC)c(OC)c(OC)cc3[nH]2)C1 (stereo not given)	-1	0	6	-8	17*	-2	0
O=C(Nc1nnc(-c2ccc(Br)cc2)o1)c1cccc(N2C(=O)CCC2=O)c1	-4	-10	1	36	14	1	0
Cc1ccc(C)c(N(C(=O)Cn2nnc(-c3cccs3)n2)C(C(=O)NC2CC2)c2ccc(C)o2)c1 (stereo not given)	-2	1	2	-2	829*	0	2
COc1ccc(C(=O)N2CCC(C(=O)c3ccc(F)cc3)CC2)cc1	-3	5	15	-6	17*	1	1
C=CCSc1nnc(NC(=O)c2nc(SCC)ncc2Cl)s1	0	-2	-1	63	i	4	·
Cc1cccc(OCC(=O)N(C)CCc2ccccn2)c1	-4	9	5	-2	25*	-1	0
O=C(CN1CCN(Cc2ccc(F)cc2Cl)C1=O)NCCc1ccccc1	-1	2	-3	-11	0	2	·
CCCCOCC(O)CN1CCN(C(C)=O)CC1 (stereo not given)	-3	4	-1	-5	12	2	2
Cc1ccc(C)c(C(=O)CN2C(=O)NC3(CCCCCC3)C2=O)c1	-3	·	-6	·	12	·	0
CCOC(=O)c1c(NC(=S)Nc2ccc(Cl)cc2)sc(C)c1C	1	·	-8	·	12	·	1
CC(=O)N1CCN(C(=O)COc2ccc(Br)cc2)CC1	-2	-2	6	-4	17*	-1	0
Cc1onc(-c2c(Cl)cccc2Cl)c1CO/N=C(\C#N)c1c(Cl)cccc1Cl	-5	-12	-3	-2	0	-1	·
CCc1ccc2c(c1)c1nnc(NN)nc1n2CC	-2	-8	7	?	135*	3	106
Nc1nnc(SCC(=O)Nc2ccc3c(c2)OCCO3)s1	-2	-2	5	2	12	0	0
COc1ccc(Cl)cc1S(=O)(=O)NC(C)C(=O)NCCCn1ccnc1 (stereo not given)	0	7	5	-4	14	0	0
CN(CC(=O)Nc1ccc(F)c(F)c1F)C(=O)C1CCC1	-1	-4	11	-7	25*	1	3
CCN(CC)c1ccc(S(=O)(=O)N2CCOCC2)cc1NC(=O)CSC(=S)N1CCCC1	1	9	3	7	i	3	·
CC(C#N)On1c(SC(C)C#N)nc2ccccc2c1=O (stereo not given)	-1	1	10	4	12	-1	1
O=C(O)c1cc(CN2CCOCC2)oc1-c1ccccc1	-3	1	6	-10	17*	1	1
COC(=O)C1=C(C)N(CC(C)C)C(=O)/C1=C\c1cccs1	-4	4	-5	-4	·	4	·
COc1cccc(C(=O)CC(C#N)c2ccc(F)cc2)c1 (stereo not given)	-1	-9	-3	59	0	1	·
CCc1cc(C(=O)c2ccccc2OC)c(N)s1	-2	-7	8	0	12	5	15
CCOc1ccc(CNC(=O)Cn2c(=O)c3cccn3c3ccccc32)cc1	-2	3	-9	6	25*	1	0
SMILES	FadD28 binding	Rv3671c protease	MazF activator	Mtb betalactam	Vc quorum ag-1	Mtb UGM inh	Vc quorum ag-2
O=C(O)c1ccccc1NS(=O)(=O)c1ccc(NN=Cc2ccc(F)cc2)c([N+](=O)[O-])c1	0	1	-17	-3	i	-1	·
COc1cc(/C=C/C(=O)OCC(=O)N(CC(C)C)c2c(N)n(Cc3ccccc3)c(=O)[nH]c2=O)ccc1O	-2	·	7	·	-1	·	·
C[C@@H]1CN([C@H](C)CO)C(=O)c2cc(Br)cnc2O[C@@H]1CN(C)C(=O)c1cccc(F)c1	-3	·	3	·	-1	·	·
Cc1csc(NC(=O)Cc2nn(C)c(=O)c3ccccc23)n1	-2	2	4	-12	25*	0	0
COc1cccc(CN(C)C(=O)CSC(C)C(=O)Nc2cc(C)on2)c1OC (stereo not given)	-4	1	-2	2	2	-3	0
CC(C)(C)NC(=O)NC(=O)C[n+]1ccc(Cc2ccc([N+](=O)[O-])cc2)cc1	-4	-8	21	-6	i	3	·
O=S1(=O)N=C(N/N=C/c2cccs2)c2ccccc21	-1	7	9	5	0	1	·
C/C(=N/NS(=O)(=O)c1ccccc1)c1c[nH]c2ccccc12	-3	·	23	-2	0	1	·
CCN1/C(=C/c2ccc3cc(C)cc(C)c3[n+]2CC)Sc2cc(C)ccc21	2	·	30	·	i	·	·
CCCC(C(=O)NC1CCCC1)N(Cc1ccccc1Cl)C(=O)c1snc(C(N)=O)c1N (stereo not given)	-4	-9	10	6	-1	-4	·
COC(=O)c1ccc(C2C(C(C)=O)=C(O)C(=O)N2CCO)cc1 (stereo not given)	1	8	-6	-4	17*	1	0
Cc1ccccc1NC(=O)C(C)OC(=O)CCC(=O)c1ccccc1 (stereo not given)	-1	·	-1	·	i	·	·
CCC(CCC(=O)Nc1cccc(C(=O)O)c1)C(=O)O (stereo not given)	2	2	7	4	17*	0	1
COc1ccccc1N1CCN(S(=O)(=O)CCNC(=O)c2cccc(F)c2)CC1	0	3	-3	-9	-1	2	·
CC(NC(=O)CCNC(=O)c1ccc(C(C)(C)C)cc1)c1ccccc1 (stereo not given)	1	5	0	-1	1	1	·
CC(C)CC(=O)Nc1ccccc1N1CCN(C(=O)c2ccccc2)CC1	-1	-2	7	-12	34*	2	0
O=C(COc1cc2oc(=O)cc(-c3ccccc3)c2cc1Cl)NCc1ccccn1	-3	7	11	8	i	0	·
CCn1cc(C(=O)NC2CCCCC2C)c(=O)c2ccc(C)nc21 (stereo not given)	-1	-8	-2	-2	30*	0	0
O=C(CCc1ccccc1)Nc1ccc(NC(=O)c2ccco2)cc1	0	-8	2	-1	0	1	·
CCCc1cc(=O)oc2c3c(cc(OCC(=O)N4CCC(C(=O)O)CC4)c12)OC(C)(C)CC3	-12	·	·	·	0	·	·
Cc1cccc2sc(NNC(=O)c3ccc(S(=O)(=O)N4CCc5ccccc5C4)cc3)nc12	3	11	1	-4	i	0	·
O=C(c1cc2cc(Cl)ccc2oc1=O)N1CCOCC1	-2	-4	-3	-9	8	0	4
O=c1c2ccccc2nnn1CSc1nnc(-c2cccnc2)n1-c1ccccc1F	0	1	0	-21	12	2	0
